Screening data: PubChem, The Scripps Research Institute Molecular Screening Center
This is a sample that favours compounds with a hit; in the whole collection about 2.4% have one here.
UHRF1 binding = human UHRF1 methylated DNA binding inhibitors | Q96T88 | UHRF1 binding to methylated oligo, TR-FRET | inhibition, % at 4.4 µM | 370,000 tested, 0.75% active; in the data active means inhibition above about 21%;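 further: UHRF1 SRA domain binding a hemimethylated CpG hairpin DNA probe; 0% = median of test compound wells and 100% = reference inhibitor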
PLCb3 inh = inhibitors of human phospholipase C beta3 | Q01970 | Purified PLC-beta3, fluorogenic substrate, fluorescence | inhibition, % at 12.2 µM | 370,000 tested, 0.18% active; in the data active means inhibition above about 11%;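 further: 0% = median of compound wells on plate and 100% = full blocker control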
PLC-gamma1 inh = PLC-gamma1 (human) inhibition, primary screen | P19174 | 370,000 tested, 0.84% active | inhibition, % at 12.2 µM | purified PLC-gamma1, fluorogenic substrate, fluorescence; in the data active means inhibition above about 9.5%
MBD2 inh = MBD2-methylated oligo binding inhibition | inhibition, % at 4.4 µM | TR-FRET, MBD2 binding to methylated oligonucleotide | Q9UBB5 | AID 686964 | 370,000 tested, 0.31% active; in the data active means inhibition above about 13%
Target sequence (Q9UBB5 whole entry, looked up): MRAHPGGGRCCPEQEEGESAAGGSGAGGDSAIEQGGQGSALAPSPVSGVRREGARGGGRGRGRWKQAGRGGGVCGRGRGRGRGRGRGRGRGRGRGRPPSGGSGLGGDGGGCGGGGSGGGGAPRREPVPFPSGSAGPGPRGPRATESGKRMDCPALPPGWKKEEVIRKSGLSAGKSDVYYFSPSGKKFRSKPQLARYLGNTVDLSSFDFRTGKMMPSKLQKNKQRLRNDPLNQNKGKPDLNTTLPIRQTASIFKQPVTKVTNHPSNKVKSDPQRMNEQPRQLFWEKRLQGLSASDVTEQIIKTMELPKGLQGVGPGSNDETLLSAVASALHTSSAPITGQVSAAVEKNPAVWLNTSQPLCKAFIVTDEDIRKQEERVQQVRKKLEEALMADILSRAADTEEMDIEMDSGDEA
LEDGF integ inh = blocks HIV-1 LEDGF/p75-dependent DNA integration; 370,000 tested, 0.64% active; TR-FRET IN-LEDGF/p75 DNA integration, Eu/Cy5; inhibition, % at 3.7 µM;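 active means inhibition above the screen-wide mean plus 3 SD, cut at about 13% in these data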;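 further: signal is the Cy5 over europium emission ratio at 671 and 618 nm; 0% = plate median of compound wells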
IN multimer act = activates HIV-1 integrase multimerization in LEDGF counter-screen; activation, % at 7.7 µM; shares compounds with LEDGF integ inh; TR-FRET HIV-1 integrase multimerization, biochemical; 2,000 tested, 17% active; in the data active means activation above about 8.9%
TR-FRET interf = counter-screen for LEDGF/p75 integration inhibitors: TR-FRET optical interference | shares compounds with LEDGF integ inh | TR-FRET optical interference counterscreen, HIV-1 IN multimerization | inhibition, % at 7.7 µM | 2,000 tested, under 10 active;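 active means inhibition above the mean over all tested compounds plus 3 SD, which no compound reached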;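 further: 0% = integrase with antibodies and DMSO and 100% = antibodies without integrase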
IN-LEDGF confirm = LEDGF/p75-dependent HIV-1 integration inhibition, confirmation; shares compounds with LEDGF integ inh; TR-FRET LEDGF/p75-dependent HIV-1 integration, biochemical; AID 1053136; 2,000 tested, 36% active; inhibition, % at 3.7 µM; in the data active means inhibition above about 14%
Numbers without * were called inactive; i = inactive; x = not tested or not shown.

SMILES	UHRF1 binding	PLCb3 inh	PLC-gamma1 inh	MBD2 inh	LEDGF integ inh	IN multimer act	TR-FRET interf	IN-LEDGF confirm
Cc1cccc(C(=O)N=c2c(C#N)cc3c(=O)n4cccc(C)c4nc3n2Cc2ccco2)c1	-0.3	i	i	-9.8	17.5*	2.3	-11.4	34.9*
COc1ccc2[nH]c(=O)c(CN(C(=O)C(C)C)c3ccccc3OC)cc2c1	2.1	-19.8	-11.8	-6.1	18.9*	1.2	-6.0	-14.7
Clc1cccc(C2CCN(Cc3nc(CC4CC4)no3)C2)c1 (stereo not drawn)	0.0	-0.5	3.8	0.1	34.8*	-0.4	1.8	-0.3
COc1ccc(CNS(=O)(=O)/C=C/c2ccccc2CNC(=O)OC(C)(C)C)cc1	-2.3	-0.5	-1.7	-0.8	2.1	x	x	x
O=C(NC1CCCCN(Cc2ccc(Cl)cc2)C1=O)c1cccc(F)c1 (stereo not drawn)	7.6	4.0	6.2	1.7	-1.3	x	x	x
CCOC(=O)CC[C@@]1(C(=O)OCC)C[C@@H](CC(=O)NCc2ccc(OC)c(OC)c2)C(=O)N2CCCC=C21	-1.9	0.3	-0.8	0.6	-3.2	x	x	x
O=C(COC(=O)c1cc(S(=O)(=O)N2CCOCC2)ccc1Cl)NC1CCCCC1	4.4	-0.3	4.6	-5.6	19.3*	0.5	-1.8	-0.8
C=CCN1CCN(C(c2ccccc2)c2nnnn2CCC(C)C)CC1 (stereo not drawn)	0.3	-5.7	0.0	0.9	56.0*	-4.5	15.9	-0.7
c1nc(NCC2CCOC2)c2cc(-c3ccc4c(c3)OCO4)ccc2n1 (stereo not drawn)	0.1	-191.6	-126.7	-3.5	1.4	x	x	x
O=C(NNS(=O)(=O)c1ccccc1)c1ccncc1	-2.5	-1.5	-0.7	-0.4	2.3	x	x	x
CN(C)C(=S)NC(=S)Nc1ccc2ccccc2c1	0.3	-0.8	0.8	0.7	15.9*	1.0	-3.6	17.5*
Cc1ccccc1N=Cc1cc2c(cc1O)OC(N)=C(C#N)C2c1ccccc1 (stereo not drawn)	-3.0	-65.2	-52.4	2.4	19.2*	2.1	-10.4	34.9*
CCc1ccc(/C=C/C(=O)NC2=NCCS2)cc1	12.4	5.4	2.6	4.5	2.6	x	x	x
COC(=O)[C@@]12C[C@@H](CC(=O)N3CCCCC3)C(=O)N(Cc3cccc4ccccc34)C1=CCC(C)(C)C2	-0.1	6.6	-0.8	0.7	2.0	x	x	x
COc1ccc(-c2ccc(C(=O)Nc3cccc(F)c3)c3occc23)c(C)c1	0.5	-27.9	-22.0	-1.2	-2.9	x	x	x
CCOc1cc(C(=O)Nc2cccc3ncccc23)cc(OCC)c1OCC	-1.4	5.0	2.1	0.1	15.5*	1.0	-5.0	-0.7
Nc1ccc2ccc(O)cc2c1	1.1	-45.5	-33.9	-0.8	1.3	x	x	x
O=C(Nc1ccccc1Cl)OC1CC2CC1[C@H]1CCCCN1[C@H]2Cc1ccccc1 (stereo partly drawn)	-1.4	-3.3	-2.8	-2.4	-2.4	x	x	x
N#Cc1c(NC(=O)COC(=O)C2CC3C=CC2C3)oc(-c2ccccc2)c1-c1ccccc1 (stereo not drawn)	7.4	-16.2	-4.8	-0.2	17.6*	-2.4	12.2	0.8
C(=C\c1ccco1)/c1ccc2ccccc2n1	25.2*	-60.8	-43.0	7.2	18.4*	17.0*	-85.5	37.2*
COc1cc(S(=O)(=O)N(Cc2ccc(C)cc2)Cc2ccco2)ccc1-n1cnnn1	-0.4	2.7	0.1	0.2	-0.1	x	x	x
S=c1[nH]nc(-c2cc(-c3ccco3)[nH]n2)n1-c1ccccc1Cl	16.6	-6.9	-3.9	2.7	13.6*	1.7	-8.5	15.1*
Cc1ccc(S(=O)(=O)Nc2ccc(O)c3ccccc23)c(C)c1	-4.6	-39.8	-19.0	-8.7	13.6*	3.8	-13.6	2.2
N#C/C(=N\Nc1cc(Cl)cc(Cl)c1)c1nnc2n1CCCCC2	2.8	-5.1	-0.4	5.9	63.7*	1.3	-6.5	4.9
Cn1cc(C(=O)N/N=C/C2=C(N3CCOCC3)C(=C/c3ccc([N+](=O)[O-])cc3)/CC2)ccc1=O	-2.9	-11.2	-0.8	5.0	87.7*	-0.8	4.2	-2.1
